The record followed here is PubChem BioAssay (NCATS).

Test [1] concerns the target Cellular tumor antigen p53 (Homo sapiens) (UniProt P04637). The test can be described thus: Primary qHTS for small molecule compounds that upregulate eGFP-tagged delta133p53alpha (in N-terminal) cells. (AID 2060322). Further: nearly all actives have a fitted effect of over 75% in size. Further: potency means the concentration at half of the fitted maximal effect.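 On activation: cells pre-induced with doxycycline then dosed without doxycycline; series mostly up to about 56 µM; 0% = DMSO vehicle and 100% = reference activator.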 To be noted: NCI-H358 eGFP-delta133p53alpha fluorescence, 24 h; activation: active compounds read high. The method in brief: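 NCI-H358 cells pre-induced 24 h with 10 ng/ml doxycycline for eGFP-delta133p53alpha, plated dox-free and exposed 24 h at 37C to titrated compounds. Fixed, Hoechst-stained; gated GFP peak intensity by laser scanning cytometry, normalized to DMSO (0%) and 57.5 uM 5-azacytidine (100%).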
On the technique in general: In qHTS, concentration-response curves come from the screen itself.

Test [2] has as its target Retinaldehyde dehydrogenase 3 (Homo sapiens) (UniProt P47895). The test can be described thus: qHTS for Inhibitors of the Aldehyde Dehydrogenase Family (ALDH1A3) Validation screen (AID 2061312). Further: on the % scale 0 is the no-effect control and ±100 the full control effect; nearly all actives have a fitted effect of over 45% in size.
Test [3] is described as follows: BET inhibitor-based combinations targeting novel dependencies in MECOM-rearranged (r) AML: SET-2 cell line (AID 2202231). Further: nearly all actives have a fitted effect of over 35% in size. Further: potency means the concentration at half of the fitted maximal effect.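 On viability: plate controls were DMSO treated cells for no effect and wells without cells for full effect.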 The settings on record: SET-2 AML cells viability, CellTiter-Glo luminescence, 48 h; viability: active compounds read low, concentration not given here. The procedure, abridged: (§1)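 Readout: CellTiter-Glo luminescence. Exposure: 48 h, 11 concentrations, 500 cells/well. Metric: AUC and within-line Z-AUC after DMSO/empty-well normalization.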
On the technique in general: Cellular ATP, detected with luciferase, serves as a proxy for viable cell number.

Test [4] in a line: BET inhibitor-based combinations targeting novel dependencies in MECOM-rearranged (r) AML: MV-4-11 cell line (AID 2202233). Further: nearly all actives have a fitted effect of over 45% in size. Further: potency means the concentration at half of the fitted maximal effect. The method in brief:
(§2)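 Seeding density was 500 cells/well, and drug exposure lasted 48 hr under standard culture conditions. Read-out used CellTiter-Glo reagent with a 15 min room-temperature incubation before luminescence measurement; AUC and Z-AUC summarize the normalized responses.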

Test [5] can be described thus: BET inhibitor-based combinations targeting novel dependencies in MECOM-rearranged (r) AML: UCSD-AML1 cell line (AID 2202235). Further: nearly all actives have a fitted effect of over 40% in size. Further: potency means the concentration at half of the fitted maximal effect. The method in brief:
as §2

Test [6] in a line: BET inhibitor-based combinations targeting novel dependencies in MECOM-rearranged (r) AML: AML-191 cell line (AID 2202236; further: nearly all actives have a fitted effect of over 35% in size; further: potency means the concentration at half of the fitted maximal effect). The method in brief:
as §1

Test [7] in a line: BET inhibitor-based combinations targeting novel dependencies in MECOM-rearranged (r) AML: AML-194 cell line (AID 2202237; further: nearly all actives have a fitted effect of over 40% in size; further: potency means the concentration at half of the fitted maximal effect). The procedure, abridged:
as §1

The target of test [8] is Retinaldehyde dehydrogenase 3 (Homo sapiens) (UniProt P47895). Nature of the test: qHTS for Inhibitors of the Aldehyde Dehydrogenase Family (ALDH1A3) Primary screen (AID 2061315). Further: potency means the concentration at half of the fitted maximal effect.
A short description of test [9]: BET inhibitor-based combinations targeting novel dependencies in MECOM-rearranged (r) AML: OCI-AML3 cell line (AID 2202232). Further: nearly all actives have a fitted effect of over 35% in size. Further: potency means the concentration at half of the fitted maximal effect. The settings on record: Potency: OCI-AML3 viability. The method in brief: as §1
Test [10] in a line: BET inhibitor-based combinations targeting novel dependencies in MECOM-rearranged (r) AML: HNT-34 cell line (AID 2202234). Further: nearly all actives have a fitted effect of over 35% in size. Further: potency means the concentration at half of the fitted maximal effect. The method in brief:
as §2

“And” between values parts separate entries of the source, which are not always exact repeats. Equal entries are not always repeated. Results filed as inconclusive are left out. Values without a mark were called inactive. The source made the active and inactive calls. The call rests on the fitted dose curve; in most records, active means well fitted curve in the direction sought with a large enough effect; inconclusive means small, poorly fitted or top-dose-only effect, or another doubt; inactive means no such curve, though single readings can be large; an effect the other way counts as inactive or inconclusive.

In general, viability refers to a read-out of living cells in per cent, often relative to untreated cells.

Cellular tumor antigen p53 (Homo sapiens), sequence (P04637 whole entry, looked up): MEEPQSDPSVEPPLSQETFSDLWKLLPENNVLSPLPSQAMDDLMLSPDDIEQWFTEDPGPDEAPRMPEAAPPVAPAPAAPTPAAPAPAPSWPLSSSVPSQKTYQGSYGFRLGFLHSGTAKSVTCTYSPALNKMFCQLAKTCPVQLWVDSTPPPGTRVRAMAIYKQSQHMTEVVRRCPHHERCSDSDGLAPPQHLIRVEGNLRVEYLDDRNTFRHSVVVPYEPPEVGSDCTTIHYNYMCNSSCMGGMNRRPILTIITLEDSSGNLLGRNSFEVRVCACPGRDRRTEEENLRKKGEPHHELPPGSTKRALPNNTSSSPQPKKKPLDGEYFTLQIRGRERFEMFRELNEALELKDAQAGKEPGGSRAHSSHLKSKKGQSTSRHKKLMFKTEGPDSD

Regarding `Cc1ccccc1C(C(=O)NC1CCCCC1)N(C(=O)Cn1ccnc1C)c1cccc(F)c1` (configuration not stated), the activation in test [1] was -12.7% and -11.5%. Moreover, the Potency result in test [2], in test [4], in test [5], in test [6] and in test [7] was “inactive” in each case. In test [3], the viability is 116%.
On to `O=C(O)COCCN1CCN([C@H](c2ccccc2)c2ccc(Cl)cc2)CC1`, for which, in test [1], the activation is -5.73%. The Potency result in test [2] and in test [8] was “inactive” each time.
As to `O=C(NN1CCCCC1)c1nn(-c2ccc(Cl)cc2Cl)c(-c2ccc(C#Cc3ccc(C(F)(F)F)cc3)s2)c1CNS(=O)(=O)N1CCCC1`, the activation in test [1] was -21%. Also, the Potency entry in [8] is “inactive”.
For `O=C(O)c1cc2cccc([N+](=O)[O-])c2[nH]1`, in that order: 10.3% and “inactive”.
For `CC(C)=C/C=C\[C@H](C)[C@H]1CC[C@]2(C)C[C@@H]3C(C)=CC(=O)C3/C(CO)=C\C[C@@H]12` (some centres not stated), in that order: -9.92% and “inactive”.
For `CO[C@@H](Cc1ccc(OCCc2nc(-c3ccccc3)oc2C)c2ccsc12)C(=O)O`, the activation in test [1] is -6.25%. The Potency entry in test [8] was “inactive”.
On to `C/C(=C\CCC1(C)C2CCC(C2)C1(C)O)C(=O)O` (configuration not stated), for which the activation in test [1] was -13.7%. For the same compound, the Potency entry in [8] is “inactive”.
For `C#Cc1cccc(Nc2nc3cc(C(=O)O)ccc3c3cncnc23)c1`, in that order: 8.04% and “inactive”.
In the case of `C[C@@H]1O[C@@H](O[C@@H]2\C=C/C=C\C=C/C=C\C[C@H](C)OC(=O)/C=C\[C@H]3O[C@@H]3C[C@H](O)C[C@]3(O)C[C@@H](O)[C@@H](C(=O)O)[C@H](C2)O3)[C@H](O)[C@H](N)[C@@H]1O`, the activation in test [1] was 17.7%. The Potency result in test [8], in test [9], in [4], in [10], in [5] and in test [7] was “inactive” each time. Also, the viability in [3] was 112%.
In the case of `COCCCNCC1COc2ccccc2O1` (configuration not stated), the activation in [1] is -6.68%. Besides, in [8], the Potency result is “inactive”.
On to `C=CC(=O)Nc1ccc(CN2C(=O)N(c3cc(OC)cc(OC)c3)Cc3cnc(Nc4ccc(N5CCN(C)CC5)cc4)nc32)cc1`, for which the Potency in test [1] was 13500 nM (active). Besides, the Potency entry in [8] is “inactive”.
Regarding `COc1cc(CCc2ccc(OCC=C(C)C)cc2)cc(OC)c1OC`, the activation in test [1] was -17.6%. Also, in test [8], the Potency result was “inactive”.
`COc1cccc2nc(-c3cccs3)nc(NN3C(=O)C=C(C)C3=O)c12`: the Potency in [1] was 19300 nM (active); in test [3] it was 417 nM (active); in test [9] it was 417 nM (active); in [4], 166 nM (active); in test [10] it was 263 nM (active); in [5], 105 nM (active). For the same compound, the Potency is 148 nM (active) in test [6] and 263 nM (active) in test [7]. Also, the Potency entry in [8] is “inactive”.
As to `COc1ccc(C2(O)c3c(ccc4c3OC(C)(CCC=C(C)C)C=C4)NC(=O)C2OC)cc1` (configuration not stated), the activation in test [1] was -4.58%. The Potency result in [8] was “inactive”.
In the case of `COC(=O)CC1OC(C)C2=C(O)c3c(O)cccc3C(=O)C23OC13` (configuration not stated), the Potency in test [1] was 5880 nM (active); in test [8], 1580 nM (active).
For the compound `CCCNCCc1ccc(NS(=O)(=O)c2ccc(OC(F)(F)F)cc2)cc1`, in [1], the activation was 6.68%. The Potency result in test [8] was “inactive”.
For `CC1CC(O)/C=C/C(O)C(O)CC(=O)Cc2c(Cl)c(O)cc(O)c2C(=O)O1` (configuration not stated), in that order: 4.58% and “inactive”.
For `CCCn1cnc2c(NCc3ccccc3)nc(N[C@H](CC)CO)nc21`, in that order: 2.33% and “inactive”.
For `C=C(COC(=O)CC(C)C)C1Cc2cc(C(C)=O)ccc2O1` (configuration not stated), in [1], the activation was -15.2%. Moreover, the Potency result in test [8] was “inactive”.
For `C/C=C(/COC(=O)/C(C)=C/C)C(=O)OC/C=C/c1ccc(OC)cc1`, in that order: 0.893% and “inactive”.
For `O=C(NCc1cccs1)c1cc2nc(-c3ccco3)cc(C(F)(F)Cl)n2n1`, in that order: 0.477% and “inactive”.
For `CC(=O)Oc1cc2c(s1)CCN([C@H](C(=O)C1CC1)c1ccccc1F)C2`, in that order: 0.477% and “inactive”.
With `O=c1cc(NCCCN[C@@H]2CCOc3c(Br)cc(Br)cc32)[nH]c2ccsc12`, in [1], the activation was 0.477%. For the same compound, the Potency result in test [8] is “inactive”.
For `C[C@H](Nc1ncnc2nc[nH]c12)c1cc2ccc(F)cc2nc1-c1ccccn1`, in that order: 5% and “inactive”.
As to `Nc1ccccc1NC(=O)c1ccc(CNc2nccc(-c3cccnc3)n2)cc1`, the activation in test [1] is 65.9%. Moreover, in [8], the Potency entry is “inactive”. Moreover, the Potency in test [3] is 1660 nM (active); in test [9] it was 1320 nM (active); in test [4] it was 662 nM (active); in test [10], 1860 nM (active); in test [5] it was 1320 nM (active); in test [6], 1660 nM (active). Also, in [7], the Potency is 1660 nM (active).
As for `COc1ccc(OC)c(-c2ccc(NC(=O)c3ccncc3F)cc2)c1`, the activation in [1] is -5.73%. In addition, the Potency result in test [8] was “inactive”.
For `COc1c(C(CC(C)C)OC(C)=O)ccc(Oc2c(O)cc(C)cc2/C=C/C(C)=O)c1C(=O)O` (configuration not stated), in that order: -25.2% and “inactive”.
For `C[C@@H]1O[C@@H](O[C@H]2[C@H](O[C@H]3[C@H](O[C@H]4CC[C@@]5(C)C(CC[C@]6(C)C5CC=C5[C@@H]7CC(C)(C)CC(=O)[C@]7(C)CC[C@]56C)[C@@]4(C)CO)O[C@H](C(=O)O)[C@@H](O)[C@@H]3O)O[C@H](CO)[C@H](O)[C@@H]2O)[C@H](O)[C@H](O)[C@H]1O` (some centres not stated), in that order: -17% and “inactive”.
